697 NFkB inh: lowers PMA/ionomycin-induced NF-kB signal in 697 B cells | 697 B-cell NF-kB luciferase reporter, 16 h | inhibition, % at 4 µM | hit rate 0.33% among 330,000; in the data active means inhibition above about 35%
Jurkat NFkB inh: inhibitors of the PMA/ionomycin-induced NF-kB reporter in Jurkat cells; inhibition, % at 4 µM; hit rate 0.53% among 330,000; AID 435003; PMA/ionomycin-induced NF-kB luciferase reporter, luminescence; in the data active means inhibition above about 50%
esBAF inh: SWI/SNF esBAF complex inhibition; mouse ES cells, Bmi1-luciferase knock-in reporter, 24 h; 100% = twice the neutral-well signal; reporter increase, % at 12.5 µM; hit rate 2% among 350,000; in the data active means activation above about 40%; inconclusive means no clear call, values can overlap the other calls;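 further: 0% = median of the plate's neutral control wells and 100% = double that signal; a rise in the Bmi1 reporter signal indicates esBAF inhibition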
Gli-Sufu antag: blocks Gli-Sufu signaling in a luciferase reporter | Sufu-KO-LIGHT fibroblasts, Gli luciferase reporter luminescence | inhibition, % at 5 µM | hit rate 0.74% among 340,000 | AID 588413;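 active means inhibition above about 55%, limit read from the data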;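 further: 0% = DMSO-treated cells and 100% = wells with medium but no cells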
SMARCA2 activ: SMARCA2 function activation, primary screen; MG213 cells, MMTV-luciferase reporter, dexamethasone, overnight; activation, % at 9.1 µM; hit rate 1% among 370,000; AID 652017; in the data active means activation above about 7.8%;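 further: 0% = vehicle wells and 100% = reference activator wells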
The depositor's hits bear a star; u = inconclusive; x = no result given. Hits are enriched below; roughly 3.3% of the tested compounds scored in any of these assays.

SMILES	697 NFkB inh	Jurkat NFkB inh	esBAF inh	Gli-Sufu antag	SMARCA2 activ
O=c1oc(CCO)cc2ccc(C#Cc3ccsc3)cc12	-93	-48	79*	-41	6
O=C(Cc1ccc(F)cc1)Nc1nc(-c2ccc(F)c(F)c2)cs1	9	12	7	x	-3
O=C(Cc1c(Cl)cccc1Cl)OCc1ccccn1	10	-4	49*	-46	2
COc1ccc2c(c1)CCc1c(C(=O)NCc3ccco3)noc1-2	-50	-54	42*	-68	x
O=C(C[C@@H]1CC[C@@H]2[C@H](COC[C@@H](O)CN2C(=O)Nc2cc(Cl)cc(Cl)c2)O1)NCC1CCCCC1	x	x	2	x	x
COc1ccc(NC(=O)c2cccnc2SC)cc1OC	1	-6	1	-3	-2
CCOc1ccc2nc(SCc3ccc(OC)cc3)sc2c1	-9	-11	x	-22	1
O=C(Nc1ccc(F)c(Cl)c1)c1ccccc1NC(=O)C1CCCCC1C(=O)O (stereo not given)	x	x	66*	-33	2
CCCCN1CC(O)=C(c2nc3ccccc3s2)C1=N	-51	-55	58*	-26	7
O=C(N/N=C/c1ccccc1)c1cccc2ccccc12	0	11	x	-9	1
COc1cc(SC)ccc1C(=O)NC(C)C	4	4	-4	-4	-1
COC(=O)C(C)n1cnc2c(cnn2-c2ccc(Cl)cc2)c1=O (stereo not given)	-32	7	53*	8	3
CCCC(=O)Nc1ccc2c(c1)C(=O)N(C)C[C@H](OC)[C@@H](C)CN(C(=O)CN(C)C)[C@H](C)CO2	x	x	3	x	x
CC(C)NC(=O)Nc1ccc2c(c1)C(=O)N(C)[C@@H]1CC[C@H](CC(=O)NC3CCCCC3)O[C@@H]1CO2	x	x	0	x	x
CCCNC(=O)C[C@H]1CC[C@@H]2[C@@H](COc3ccc(NC(=O)c4ccc(C(F)(F)F)cc4)cc3C(=O)N2C)O1	x	x	32	x	x
C[C@H](CO)N1C[C@H](C)[C@@H](CN(C)C(=O)C2CCCCC2)OCCCC[C@H](C)Oc2ccc(NC(=O)Nc3ccc(C(F)(F)F)cc3)cc2C1=O	x	x	0	x	x
COc1cc(SC)ccc1C(=O)Nc1ccon1	-54	-42	51*	-39	2
CC(C)NC(=O)N(C)C[C@H]1Oc2ccc(NC(=O)Nc3ccc(F)cc3)cc2C(=O)N([C@@H](C)CO)C[C@@H]1C	x	x	3	x	x
COc1ccc(NC(=S)Nc2ccc(N)c([N+](=O)[O-])c2)cc1	-81	-50	47*	-26	-2
Cc1cc2oc(=O)cc(COC(=O)c3n[nH]c4ccccc34)c2cc1C	-15	-12	34	-15	3
c1ccc(-c2csc3ncnc(NCCCN4CCOCC4)c23)cc1	-6	18	-36	22	-1
COc1ccc(/C(C#N)=C/c2cccnc2)cc1	-18	-14	42*	x	5
Cc1cc(C)cc(NC(=O)c2sc3nc(C)cc(C)c3c2N)c1	-20	-29	70*	-42	4
c1ccc(CSc2ncn(-c3ccccc3)n2)cc1	-186	-110	45*	13	3
COc1ccccc1-c1cnn2c(NC3CCCC3)cc(C)nc12	-70	-57	62*	0	5
SMILES	697 NFkB inh	Jurkat NFkB inh	esBAF inh	Gli-Sufu antag	SMARCA2 activ
C[C@H](CO)N1C[C@H](C)[C@H](CN(C)S(=O)(=O)c2cccs2)OCCCC[C@H](C)Oc2ccc(NC(=O)C3CCCCC3)cc2C1=O	x	x	7	x	x
Cc1ccc(S(=O)(=O)c2nc(S(C)(=O)=O)sc2N2CCC(C)CC2)cc1	-19	11	8	4	7.8*
Nc1ccccc1-c1nc2ccccc2[nH]c1=O	-36	-54	53*	-5	6
O=C(Nc1ccc2c(c1)nc1n2CCOC1)C1CCCCC1	-41	-25	53*	-28	1
Cc1ccc(-c2cc(C(=O)N3CCCc4ccccc43)no2)cc1	-69	-51	72*	-59	0
Cc1ccc(C)c(S(=O)(=O)N2CCN(Cc3ccc(O)c4ncccc34)CC2)c1	-42	16	x	74*	-3
CC(C)NC(=O)N(C)C[C@H]1OCCCC[C@@H](C)Oc2ccc(NC(=O)Nc3ccc4c(c3)OCO4)cc2C(=O)N([C@@H](C)CO)C[C@H]1C	x	x	2	x	x
O=[N+]([O-])c1cc(/C=N/NC(=S)Nc2ccccc2Cl)ccc1Cl	21	-11	46*	8	3
CCn1cc(Br)c(C(=O)Nc2ccc(F)c(Cl)c2)n1	-17	-30	58*	-71	-2
c1ccc(-c2cnc(-c3cccnc3)o2)cc1	-45	-42	19	-40	1
Oc1c(CN2CCCCC2)cc(COCc2ccccc2)c2cccnc12	-33	8	-44	92*	1
CC(C)c1ccc(C(C(C(=O)c2ccccc2)N2CCOCC2)N2CCOCC2)cc1 (stereo not given)	x	x	46*	-44	-2
CNc1cncc(-c2ccc(O)cc2)n1	x	x	13	x	-1
O=C(CSc1nnc(NC(=O)c2ccccc2Cl)s1)Nc1ccc2c(c1)oc1ccccc12	-80	-64	x	x	11*
CCOc1ccc(C(=O)Nc2cc(C)on2)cc1	-82	-110	-15	-81	3
Cc1nc(N2CCN(C(=O)c3ccco3)CC2)c2c3c(sc2n1)CC(C)CC3 (stereo not given)	-14	-11	x	79*	-2
CS(=O)(=O)N1[C@H](C#N)[C@H](c2ccccc2)[C@H]1CO	x	x	0	x	x
C[C@H](O)C#Cc1cnc2c(c1)C(=O)N([C@H](C)CO)C[C@H](C)[C@H](CN(C)C(=O)CN1CCOCC1)O2	x	x	1	x	x
O=C1NCC2=C1C(c1ccc(Br)cc1)Nc1ccccc1N2 (stereo not given)	-50	-65	58*	11	2
Cn1nc(C(=O)N2CCN(c3ccccc3)CC2)c2c1-c1ccccc1S(=O)(=O)C2	-9	-1	1	4	-1
C=CCNC(=S)NNC(=O)COc1ccc2cc(Br)ccc2c1	-52	-72	41*	-55	6
CNC[C@@H]1Oc2ccc(NC(=O)NC3CCCCC3)cc2C(=O)N([C@@H](C)CO)C[C@H]1C	x	x	2	x	x
C[n+]1c2n(c3ccccc31)N=C(c1ccc(Br)cc1)CS2	-19	1	-32	68*	-5
CO[C@H]1CN(C)C(=O)c2cc(NC(=O)c3cc(C)on3)ccc2OC[C@@H](C)NC[C@H]1C	x	x	-5	x	x
CCCNC(=S)Nc1cc2oc3ccccc3c2cc1OC	-54	-48	x	-19	2
COc1ccc(/C=C2\CCC(C3CCCC3)C2=O)cc1 (stereo not given)	-94	-65	56*	-14	2
CCC(=O)C1CCCN(C(=O)CCc2nnc(-c3ccc(C(C)=O)s3)o2)C1 (stereo not given)	-95	-53	83*	-23	4
O=C(c1ccccc1)c1c2c(cc3sc4ccccc4[n+]13)-c1cccc3cccc-2c13	x	x	x	76*	-6
O=C(NCC1CCCO1)c1cc2ccccc2o1 (stereo not given)	-9	2	44*	-53	5
O=C(CCCc1cccs1)Nc1nc2c(s1)CCCC2	-55	-46	53*	-3	3
